The values that follow come from PubChem BioAssay AID651908 (Vanderbilt Specialized Chemistry Center, 2012).

The structures appear in SMILES notation. Calls of active or inactive are those of the source. No rule for the calls is given here.

This experiment concerns the target Histone deacetylase 8 (Homo sapiens) (UniProt Q9BY41). Nature of the experiment: inhibitors of recombinant human HDAC8 – biochemical, selectivity assay for E-cadherin restoration project, profiling panel (AID 651908).

Histone deacetylase 8 (Homo sapiens), sequence (Q9BY41 whole entry, looked up): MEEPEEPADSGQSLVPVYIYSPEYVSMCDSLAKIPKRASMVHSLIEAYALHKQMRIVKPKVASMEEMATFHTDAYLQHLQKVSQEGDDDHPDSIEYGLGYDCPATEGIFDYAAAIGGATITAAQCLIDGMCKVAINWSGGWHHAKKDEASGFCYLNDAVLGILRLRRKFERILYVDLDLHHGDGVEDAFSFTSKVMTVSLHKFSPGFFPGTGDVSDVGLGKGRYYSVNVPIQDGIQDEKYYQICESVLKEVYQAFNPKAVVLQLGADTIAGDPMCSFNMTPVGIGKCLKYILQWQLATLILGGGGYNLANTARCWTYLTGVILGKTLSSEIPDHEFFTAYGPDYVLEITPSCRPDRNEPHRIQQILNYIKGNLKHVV

In the case of `O=C(NCCCNC(=O)c1ccc[nH]c1=O)c1cc(-c2ccccc2)on1`, the result was inactive.
